# Values joined by “and” are separate entries in the source; they are usually repeats but may differ in a detail not shown here. Equal values may be shown once. Records with an inconclusive call do not appear. Entries that show only a call come without a potency. The source holds several records for some structures; these can differ, active in one and inactive in another. Active and inactive are the calls of the source. Unless noted, calls follow the shape of the dose curve; as a rule, active = well fitted curve in the direction sought with a large enough effect in the repeat runs; inconclusive = weak or mixed curves; inactive = no such curve, though single readings can be large; an effect the other way counts as inactive or inconclusive.
# Legend:
# [1] = qHTS assay to identify small molecule agonists of the androgen receptor (AR) signaling pathway in the presence of an antagonist - cell viability counter screen (AID 1259379); also: nearly all actives have a fitted effect of over 25% in size; also: potency is read from the fitted curve at half-maximal effect
# How it was run: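 Cytotoxicity is assessed by CellTiter-Fluor in MDA-kb2 cells carrying an MMTV-driven luciferase reporter. Cells receive 3.0uM nilutamide plus compounds at 15 concentrations and incubate 16 hr at 37C without CO2 before fluorescence reading.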
# [2] = qHTS assay to identify small molecule agonists of the estrogen receptor beta (ER-beta) signaling pathway - cell viability counter screen (AID 1259380); also: nearly all actives have a fitted effect of over 30% in size; also: potency is read from the fitted curve at half-maximal effect
# How it was run: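 Cytotoxicity is measured in parallel with the reporter screen: after 16 hr compound exposure at 37C and a 2 hr LiveBLAzer step, CellTiter-Glo is added to the same ER-beta-UAS-bla HEK293T wells and luminescence read after 30 min.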
# [3] = qHTS assay to identify small molecule antagonists of the estrogen receptor beta (ER-beta) signaling pathway - cell viability counter screen (AID 1259382); also: nearly all actives have a fitted effect of over 55% in size; also: potency is read from the fitted curve at half-maximal effect
# How it was run: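 Cytotoxicity counter screen multiplexed with the beta-lactamase antagonist assay: GripTite HEK293T ER-beta-bla cells were treated 16 hr with test chemicals in the presence of 1nM 17-beta-estradiol, and viability was measured by CellTiter-Glo.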
# [4] = biological target: Estrogen receptor (Homo sapiens) (UniProt P03372); test: qHTS assay to identify small molecule agonists of the estrogen receptor alpha (ER-alpha) signaling pathway in the presence of an antagonist (AID 1259383; calls by dose curve; also: nearly all actives have a fitted effect of over 15% in size; also: potency is read from the fitted curve at half-maximal effect; as to activation: top concentration of the series differs between compounds)
# Sequence of Estrogen receptor (Homo sapiens) (P03372 whole entry, looked up): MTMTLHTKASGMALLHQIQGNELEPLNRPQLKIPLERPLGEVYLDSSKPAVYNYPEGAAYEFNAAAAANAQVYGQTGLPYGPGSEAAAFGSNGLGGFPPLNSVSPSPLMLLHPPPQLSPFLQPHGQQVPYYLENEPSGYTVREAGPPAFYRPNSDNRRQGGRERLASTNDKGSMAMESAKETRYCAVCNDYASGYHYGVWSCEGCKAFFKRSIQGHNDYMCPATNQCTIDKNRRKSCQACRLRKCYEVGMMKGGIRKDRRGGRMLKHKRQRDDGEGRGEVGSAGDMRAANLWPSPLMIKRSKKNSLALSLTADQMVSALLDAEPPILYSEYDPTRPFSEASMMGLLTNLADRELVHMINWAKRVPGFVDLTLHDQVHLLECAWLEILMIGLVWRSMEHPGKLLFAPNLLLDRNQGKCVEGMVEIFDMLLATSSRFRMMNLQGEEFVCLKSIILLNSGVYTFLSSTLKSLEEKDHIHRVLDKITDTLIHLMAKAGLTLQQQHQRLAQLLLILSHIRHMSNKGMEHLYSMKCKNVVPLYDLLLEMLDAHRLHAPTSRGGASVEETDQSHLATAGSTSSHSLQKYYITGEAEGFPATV
# How it was run: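 Agonist-mode confirmation in the presence of the ER antagonist ICI-182,780 at 10.0nM final. Breast-derived VM7Luc4E2 reporter cells were exposed to compounds for 22hr, and ERE-driven luciferase was quantified by luminescence.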
# [5] = qHTS assay to identify small molecule agonists of the estrogen receptor alpha (ER-alpha) signaling pathway in the presence of an antagonist - cell viability counter screen (AID 1259386);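 also: cells exposed to compounds for 22 h at 37 °C before the viability read; nearly all actives have a fitted effect of over 30% in size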; also: potency is read from the fitted curve at half-maximal effect
# How it was run: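 Cytotoxicity was measured in parallel with the ERE-luciferase agonist screen, in the same wells. The cells were VM7Luc4E2, which endogenously express ER-alpha, and treatment was with compounds plus 10.0nM ICI-182,780 for 22hr.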
# [6] = biological target: Progesterone receptor (Homo sapiens) (UniProt P06401); test: qHTS assay to identify small molecule agonists of the progesterone receptor (PR) signaling pathway (AID 1346784; calls by dose curve; also: nearly all actives have a fitted effect of over 30% in size)
# Sequence of Progesterone receptor (Homo sapiens) (P06401 whole entry, looked up): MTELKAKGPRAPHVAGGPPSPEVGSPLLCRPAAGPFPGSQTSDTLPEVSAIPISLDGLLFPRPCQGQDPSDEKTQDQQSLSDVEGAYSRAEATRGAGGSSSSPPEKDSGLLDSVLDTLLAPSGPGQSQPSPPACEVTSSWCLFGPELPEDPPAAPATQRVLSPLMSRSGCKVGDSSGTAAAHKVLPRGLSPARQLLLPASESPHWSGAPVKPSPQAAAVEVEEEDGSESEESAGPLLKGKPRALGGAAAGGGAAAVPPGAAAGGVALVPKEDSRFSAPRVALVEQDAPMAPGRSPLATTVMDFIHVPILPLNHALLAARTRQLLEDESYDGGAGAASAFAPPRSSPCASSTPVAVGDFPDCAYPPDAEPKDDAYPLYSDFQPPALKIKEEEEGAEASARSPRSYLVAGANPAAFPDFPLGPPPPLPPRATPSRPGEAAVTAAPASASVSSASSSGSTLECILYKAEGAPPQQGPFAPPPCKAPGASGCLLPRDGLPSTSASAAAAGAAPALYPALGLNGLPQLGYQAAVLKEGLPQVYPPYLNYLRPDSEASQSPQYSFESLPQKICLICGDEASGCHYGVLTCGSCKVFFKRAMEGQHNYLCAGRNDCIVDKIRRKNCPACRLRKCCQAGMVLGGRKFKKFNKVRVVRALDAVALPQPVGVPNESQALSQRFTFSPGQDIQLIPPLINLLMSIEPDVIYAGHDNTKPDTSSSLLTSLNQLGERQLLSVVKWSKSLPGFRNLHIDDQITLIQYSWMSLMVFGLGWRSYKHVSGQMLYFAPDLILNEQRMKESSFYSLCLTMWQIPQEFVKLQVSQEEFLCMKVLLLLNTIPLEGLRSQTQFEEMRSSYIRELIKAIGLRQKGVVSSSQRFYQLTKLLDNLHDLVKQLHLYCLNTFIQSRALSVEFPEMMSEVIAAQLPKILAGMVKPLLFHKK
# How it was run: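 Fluorescence from LiveBLAzer B/G FRET substrate cleavage (2 hr, RT) reported PR activation in PR-UAS-bla HEK 293T cells treated 16 hr at 37C/5% CO2 with compounds; medium contained 2% charcoal-stripped FBS.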
# [7] = qHTS assay to identify small molecule antagonists of the progesterone receptor (PR) signaling pathway - cell viability counter screen (AID 1346798); also: nearly all actives have a fitted effect of over 50% in size; also: potency is read from the fitted curve at half-maximal effect
# How it was run: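 CellTiter-Glo luminescence; PR-UAS-bla HEK293T, 3,000 cells/well; compound + R5020, 16 hr, 37C/5% CO2; 30 min RT before read.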
# [8] = qHTS assay to identify small molecule agonists of the progesterone receptor (PR) signaling pathway - cell viability counter screen (AID 1346799; calls by dose curve; also: nearly all actives have a fitted effect of over 45% in size; also: potency is read from the fitted curve at half-maximal effect)
# How it was run: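 In parallel with the beta-lactamase readout, cytotoxicity toward PR-UAS-bla HEK293T cells was measured by CellTiter-Glo luminescence following 16 hr compound incubation in 2% charcoal-stripped FBS medium.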
# [9] = qHTS assay to identify small molecule antagonists of the TGF-beta/Smad signaling pathway - cell viability counter screen (AID 1346824); also: nearly all actives have a fitted effect of over 50% in size; also: potency is read from the fitted curve at half-maximal effect
# How it was run: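 SBE-bla HEK 293T cells were plated overnight at 37 C, then given compounds in DMSO plus TGF-beta1 (added as 0.25 ng/mL solution) for 5 hr. After the bla read, CellTiter-Glo was added to the same wells and luminescence read after 30 min at room temperature.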
# [10] = qHTS assay to identify small molecule agonists of the TGF-beta/Smad signaling pathway - cell viability counter screen (AID 1346829); also: nearly all actives have a fitted effect of over 45% in size; also: potency is read from the fitted curve at half-maximal effect
# How it was run: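 Here the cytotoxicity of library compounds is measured in SBE-bla HEK 293T cells treated for 5 hr, using CellTiter-Glo added to wells already read for the beta-lactamase reporter.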
# [11] = qHTS assay to identify small molecule agonists of the TGF-beta/Smad signaling pathway (AID 1346859; active = well fitted activation curve with a large enough effect in the signal ratio in the repeat runs, not every such curve was filed as active; the % refers to the signal ratio; also: series mostly up to about 77 µM)
# How it was run: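 After overnight seeding, SBE-bla HEK 293T cells are dosed with compounds in DMSO and kept 5 hr at 37 C, 5% CO2. LiveBLAzer-type FRET substrate is then applied for 2 hr at room temperature.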
# [12] = Human pregnane X receptor (PXR) small molecule agonists, qHTS cell viability counter screen (AID 1346977); also: nearly all actives have a fitted effect of over 50% in size; also: potency is read from the fitted curve at half-maximal effect
# How it was run: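 Viability counter screen: CellTiter-Fluor signal in PXR-Luc HepG2 cells, 24hr compound exposure, 37C, 5% CO2.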
# [13] = biological target: Androgen receptor (Homo sapiens) (UniProt P10275); test: qHTS assay to identify small molecule agonists of the androgen receptor (AR) signaling pathway in the presence of an antagonist (AID 1259381; calls by dose curve; also: nearly all actives have a fitted effect of over 15% in size; also: potency is read from the fitted curve at half-maximal effect)
# Sequence of Androgen receptor (Homo sapiens) (P10275 whole entry, looked up): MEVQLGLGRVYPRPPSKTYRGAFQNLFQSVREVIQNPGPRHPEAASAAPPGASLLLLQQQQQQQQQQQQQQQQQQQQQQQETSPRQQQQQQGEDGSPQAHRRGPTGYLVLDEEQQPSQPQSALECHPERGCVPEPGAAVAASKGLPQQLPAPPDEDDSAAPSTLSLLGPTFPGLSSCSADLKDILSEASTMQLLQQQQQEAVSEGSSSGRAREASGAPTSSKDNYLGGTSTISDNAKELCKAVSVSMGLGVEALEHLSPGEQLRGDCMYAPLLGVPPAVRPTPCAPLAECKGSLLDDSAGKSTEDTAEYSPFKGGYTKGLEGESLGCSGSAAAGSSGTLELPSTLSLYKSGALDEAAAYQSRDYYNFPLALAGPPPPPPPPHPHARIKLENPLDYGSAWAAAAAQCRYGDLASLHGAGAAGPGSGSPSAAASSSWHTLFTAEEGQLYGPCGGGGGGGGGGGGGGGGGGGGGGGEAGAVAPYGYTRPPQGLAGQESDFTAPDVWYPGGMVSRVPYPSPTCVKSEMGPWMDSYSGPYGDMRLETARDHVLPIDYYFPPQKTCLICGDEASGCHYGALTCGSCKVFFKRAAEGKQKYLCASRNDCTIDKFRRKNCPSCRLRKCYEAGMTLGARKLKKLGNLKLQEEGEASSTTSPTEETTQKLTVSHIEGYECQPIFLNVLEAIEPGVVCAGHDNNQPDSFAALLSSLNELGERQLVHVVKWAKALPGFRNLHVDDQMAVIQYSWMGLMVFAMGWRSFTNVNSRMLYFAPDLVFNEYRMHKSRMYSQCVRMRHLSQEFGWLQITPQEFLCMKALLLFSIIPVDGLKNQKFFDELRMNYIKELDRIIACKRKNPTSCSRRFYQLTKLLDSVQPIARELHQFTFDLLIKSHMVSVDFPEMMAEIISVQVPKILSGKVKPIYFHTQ
# How it was run: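 Agonist-mode confirmation screen: human MDA-kb2 cells stably expressing luciferase under an MMTV promoter bearing AR and GR response elements, co-treated with 3.0uM nilutamide (final). Luminescence measured after 16hr compound incubation.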
# [14] = biological target: Thyrotropin-releasing hormone receptor (Homo sapiens) (UniProt P34981); test: qHTS assay to identify small molecule antagonists of the thyrotropin-releasing hormone receptor (TRHR) signaling pathway (AID 1346877; active = well fitted inhibition curve with a large enough effect in the repeat runs, not every such curve was filed as active; also: potency is read from the fitted curve at half-maximal effect)
# Sequence of Thyrotropin-releasing hormone receptor (Homo sapiens) (P34981 whole entry, looked up): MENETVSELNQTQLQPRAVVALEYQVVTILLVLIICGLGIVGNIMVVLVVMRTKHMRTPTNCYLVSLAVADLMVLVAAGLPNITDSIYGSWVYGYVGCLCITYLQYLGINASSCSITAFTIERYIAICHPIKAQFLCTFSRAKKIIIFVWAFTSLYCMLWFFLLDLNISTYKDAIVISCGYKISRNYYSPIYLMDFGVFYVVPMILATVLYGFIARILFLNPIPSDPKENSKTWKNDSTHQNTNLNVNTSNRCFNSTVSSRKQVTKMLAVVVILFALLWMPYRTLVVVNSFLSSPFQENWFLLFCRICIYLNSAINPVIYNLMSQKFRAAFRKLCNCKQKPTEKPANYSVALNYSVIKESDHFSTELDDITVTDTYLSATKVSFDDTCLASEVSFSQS
# How it was run: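 Antagonism is measured as suppression of the calcium response to 1 nM TRH in TRHR-HEK293 cells that have been dye-loaded for 2 h at 37 °C after overnight plating. Each compound is tested at 15 concentrations in triplicate.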
# [15] = biological target: Thyrotropin-releasing hormone receptor (Homo sapiens) (UniProt P34981); test: qHTS assay to identify small molecule agonists of the thyrotropin-releasing hormone receptor (TRHR) signaling pathway (AID 1346891; calls by dose curve;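 also: HEK293 cells expressing TRHR with calcium dye readout; series mostly up to about 58 µM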)
# How it was run: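 Compounds were tested as agonists at 15 concentrations, in triplicate, on TRHR-Hek293 cells; calcium-sensitive dye fluorescence was recorded for 3 min following addition.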
# [16] = qHTS assay to identify small molecule agonists or antagonists of the thyroid stimulating hormone receptor (TSHR) signaling pathway - wild type cell line counter screen (AID 1259384; calls by dose curve)
# How it was run: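 Wild-type HEK293 cells were plated 18 h at 37 C/5% CO2, pin-dosed with compound plus Ro20-1724 medium, held 30 min at room temperature, then given cAMP-d2 and anti-cAMP-cryptate; fluorescence was read after 1 h. Fifteen concentrations, triplicate.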
# [17] = biological target: Thyrotropin receptor (Homo sapiens) (UniProt P16473); test: qHTS assay to identify small molecule antagonists of the thyroid stimulating hormone receptor (TSHR) signaling pathway (AID 1259385; calls by dose curve; also: nearly all actives have a fitted effect of over 20% in size; also: potency is read from the fitted curve at half-maximal effect)
# Sequence of Thyrotropin receptor (Homo sapiens) (P16473 whole entry, looked up): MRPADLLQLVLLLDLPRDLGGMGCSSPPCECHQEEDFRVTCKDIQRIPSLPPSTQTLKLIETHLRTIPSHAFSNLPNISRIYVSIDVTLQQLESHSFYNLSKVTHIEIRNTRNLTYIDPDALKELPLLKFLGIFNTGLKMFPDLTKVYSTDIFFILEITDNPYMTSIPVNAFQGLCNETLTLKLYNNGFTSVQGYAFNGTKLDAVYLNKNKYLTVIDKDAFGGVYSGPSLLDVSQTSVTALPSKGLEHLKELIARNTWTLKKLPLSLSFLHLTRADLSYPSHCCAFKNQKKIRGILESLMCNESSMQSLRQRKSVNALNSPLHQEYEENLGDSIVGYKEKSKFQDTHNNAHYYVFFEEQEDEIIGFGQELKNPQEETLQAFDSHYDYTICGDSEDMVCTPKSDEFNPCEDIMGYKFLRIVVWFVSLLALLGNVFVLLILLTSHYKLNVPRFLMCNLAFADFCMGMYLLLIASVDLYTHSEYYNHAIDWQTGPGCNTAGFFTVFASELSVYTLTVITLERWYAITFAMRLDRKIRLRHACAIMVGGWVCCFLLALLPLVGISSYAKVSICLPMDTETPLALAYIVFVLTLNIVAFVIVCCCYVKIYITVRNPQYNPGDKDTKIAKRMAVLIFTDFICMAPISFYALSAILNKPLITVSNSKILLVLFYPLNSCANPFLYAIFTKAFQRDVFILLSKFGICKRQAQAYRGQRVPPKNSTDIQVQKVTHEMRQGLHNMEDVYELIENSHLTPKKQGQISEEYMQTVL
# How it was run: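 TSHR-HEK293 cells were plated and held 18 h at 37C/5% CO2, then given compound plus Ro20-1724 and stimulated with TSH at 1.5 ng/mL final. After 30 min at room temperature, cAMP was detected with cAMP-d2/anti-cAMP-cryptate (1 h) by fluorescence.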
# [18] = biological target: Progesterone receptor (Homo sapiens) (UniProt P06401); test: qHTS assay to identify small molecule antagonists of the progesterone receptor (PR) signaling pathway (AID 1346795; active = well fitted inhibition curve with a large enough effect in the signal ratio in the repeat runs, not every such curve was filed as active; the % refers to the signal ratio)
# How it was run: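 Fluorescence intensity measured 2 hr after adding beta-lactamase FRET substrate to PR-UAS-bla HEK293T cells that had been co-treated 16 hr with compound and 1 nM R5020 (final concentration) in 2% charcoal-stripped FBS.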
SMILES,Potency [1],Potency [2],Potency [3],Potency [4],Potency [5],Potency [6],Potency [7],Potency [8],Potency [9],Potency [10],outcome [11],Potency [12],Potency [13],Potency [14],Potency [15],outcome [16],Potency [17],Potency [18]
CC(=[OH+])/C=C(/C)[O-].CC(=[OH+])/C=C(\C)[O-].CC(=[OH+])/C=C(\C)[O-].[Al],inactive,inactive,inactive,inactive,inactive,inactive,inactive,inactive,inactive,inactive,inactive,inactive,–,–,–,–,–,–
C[C@@H]1O[C@@H](O[C@H]2C[C@@H](O)[C@]3(CO)[C@H]4[C@H](O)C[C@]5(C)[C@@H](C6=CC(=O)OC6)CC[C@]5(O)[C@@H]4CC[C@]3(O)C2)[C@H](O)[C@H](O)[C@H]1O,inactive,81.9 nM (active) and 94.4 nM (active),–,inactive,inactive,inactive,81.9 nM (active) and 150 nM (active),116 nM (active) and 168 nM (active),–,–,–,–,366 nM (active) and 168 nM (active),inactive,inactive,–,–,–
CCCCCCCCCBr,inactive,inactive,inactive,inactive,inactive,inactive,inactive,inactive,inactive,inactive,–,inactive,–,inactive,inactive,inactive,inactive,inactive
CC1(C)CN=C(NN=C(/C=C/c2ccc(C(F)(F)F)cc2)/C=C/c2ccc(C(F)(F)F)cc2)NC1,30.6 µM (active),19.3 µM (active),–,inactive,43.3 µM (active),–,38.6 µM (active),21.7 µM (active),38.9 µM (active),34.7 µM (active),–,12.2 µM (active),inactive,–,–,inactive,–,–
CC(C)(c1ccc(O)c(-c2ccccc2)c1)c1ccc(O)c(-c2ccccc2)c1,54.5 µM (active),27.3 µM (active),–,inactive,61.1 µM (active),–,–,30.6 µM (active),–,34.7 µM (active),–,30.6 µM (active),inactive,inactive,inactive,–,–,–
CCCN(CCC)c1c([N+](=O)[O-])cc(S(N)(=O)=O)cc1[N+](=O)[O-],51.8 µM (active),23.1 µM (active),54.9 µM (active),65.2 µM (active),–,–,–,–,–,58.6 µM (active),–,50.1 µM (active),–,–,–,inactive,–,–
CC(=[OH+])/C=C(/C)[O-].CC(=[OH+])/C=C(\C)[O-].CC(=[OH+])/C=C(\C)[O-].[Fe],inactive,inactive,inactive,inactive,inactive,inactive,inactive,inactive,inactive,–,inactive,inactive,–,–,–,–,–,–
CC[C@H](C)[C@H]1O[C@]2(C=C[C@@H]1C)C[C@@H]1C[C@@H](C/C=C(\C)[C@@H](O[C@H]3C[C@H](OC)[C@@H](O[C@H]4C[C@H](OC)[C@@H](O)[C@H](C)O4)[C@H](C)O3)[C@@H](C)/C=C/C=C3\CO[C@@H]4[C@H](O)C(C)=C[C@@H](C(=O)O1)[C@]34O)O2,36.1 µM (active),18.1 µM (active),–,inactive,–,–,–,–,–,inactive,–,16.1 µM (active),–,inactive,inactive,inactive,inactive,–
CN(C)C1CSSSC1,inactive,inactive,–,inactive,inactive,inactive,inactive,inactive,–,inactive,inactive,inactive,–,inactive,inactive,inactive,inactive,inactive
O=C1C=CC(=O)c2ccccc21,43.3 µM (active),–,27.3 µM (active),inactive,30.6 µM (active),inactive,inactive,inactive,24.5 µM (active),49 µM (active),–,48.6 µM (active),inactive,21.3 µM (active),inactive,–,–,–
C[C@@H](Oc1ccc(Cl)cc1Cl)C(=O)O,inactive,–,inactive,inactive,inactive,inactive,inactive,inactive,inactive,inactive,–,inactive,–,inactive,inactive,inactive,inactive,–
Clc1ccc(-c2ccc(Cl)c(Cl)c2Cl)c(Cl)c1Cl,inactive,–,inactive,inactive,inactive,inactive,23.2 µM (active),41.2 µM (active),inactive,inactive,–,inactive,–,inactive,inactive,inactive,58.2 µM (active),–
S=C(SSC(=S)N1CCCCC1)N1CCCCC1,inactive,0.188 µM (active),–,–,inactive,inactive,0.531 µM (active),–,inactive,inactive,inactive,–,–,–,–,inactive,inactive,–
CN(C)C(=S)S,inactive,5.56 µM (active) and 1.21 µM (active) and 12.2 µM (active),12.4 µM (active),–,inactive,–,15.7 µM (active) and 17.2 µM (active),inactive and 13.7 µM (active),inactive,inactive,inactive,15.8 µM (active) and 12.1 µM (active) and 15.4 µM (active),–,–,–,–,–,–

# — PubChem BioAssay (Tox21)
